Measurements reported in PubChem BioAssay AID488975 (Johns Hopkins Ion Channel Center, 2010).
Screen size: about 310,000 compounds; about 2,600 (0.84%) were called active.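 The calls were made as follows: active = B-score over 3 SD under the library average, and starting fluorescence ratio not unusually high; inactive = the rest.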 The entries come from a sample that favours actives as a whole.

These molecules were tested against High affinity choline transporter 1 (Homo sapiens) (UniProt Q9GZV3) (assay: inhibitors of human choline transporter CHT (AID 488975;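 as to B-score: choline stimulus applied at its EC90 after an EC20 pre-addition; B-score computed on integrated fluorescence ratio after choline addition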)). Conditions: CHT-expressing cells, membrane potential dye, choline response, at 10 µM; stronger effect = lower value.
Sequence of High affinity choline transporter 1 (Homo sapiens) (Q9GZV3 whole entry, looked up): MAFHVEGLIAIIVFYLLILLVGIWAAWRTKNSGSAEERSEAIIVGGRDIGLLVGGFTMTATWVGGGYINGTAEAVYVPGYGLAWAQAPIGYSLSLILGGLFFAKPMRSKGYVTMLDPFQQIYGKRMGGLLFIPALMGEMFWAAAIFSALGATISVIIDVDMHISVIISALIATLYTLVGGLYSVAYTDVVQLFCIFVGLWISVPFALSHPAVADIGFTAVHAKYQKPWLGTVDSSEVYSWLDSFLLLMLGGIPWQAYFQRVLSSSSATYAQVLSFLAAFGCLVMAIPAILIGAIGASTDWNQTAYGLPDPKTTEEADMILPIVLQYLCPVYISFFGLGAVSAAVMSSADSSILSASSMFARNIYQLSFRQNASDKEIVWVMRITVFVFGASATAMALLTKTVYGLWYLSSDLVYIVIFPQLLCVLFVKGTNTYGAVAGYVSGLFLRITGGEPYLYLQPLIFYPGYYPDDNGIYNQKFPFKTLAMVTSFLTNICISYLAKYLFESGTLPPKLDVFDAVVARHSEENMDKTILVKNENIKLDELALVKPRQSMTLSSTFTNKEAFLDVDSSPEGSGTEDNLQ
With `CC1CCN(CCCNC(=O)CN2C(=O)CSc3ccc(S(=O)(=O)N4CCCCC4)cc32)CC1` the B-score was -5.37 (active). For `CCc1nccn1S(=O)(=O)c1cccc([N+](=O)[O-])c1`, the B-score was “inactive”. For `COc1ccc(C(C#N)(CC(=O)O)c2cnccn2)cc1OC` (configuration not stated), the B-score was “inactive”. With `COC(=O)c1cc2occc2n1Cc1nc(-c2ccccc2C)oc1C` the B-score was “inactive”. In the case of `O=C(NCC(c1ccco1)N1CCc2ccccc2C1)c1ccccc1Cl` (configuration not stated), the B-score is reported as “inactive”. `CCC(C)c1ccc(O)c(/C=N/O)c1` (configuration not stated) was tested, and the B-score was “inactive”. With `O=C(NCC(c1ccco1)N1CCc2ccccc21)c1cccc(F)c1` (configuration not stated) the B-score was “inactive”. For `CC(OC(=O)c1ccc(S(=O)(=O)N2CCOCC2)cc1)c1ccccc1` (configuration not stated), the B-score was “inactive”. `COc1ccc(C(=O)Nc2ccc(CN3CCOCC3)cc2)cc1` was tested, and the B-score was “inactive”. In the case of `Cc1ccc(Cl)c(OCC(=O)N(C)CC(=O)Nc2ccc(N3CCOCC3)cc2)c1`, the B-score is reported as “inactive”. With `COc1ccc(C2=NN(C(=O)CSc3nc(=O)n4ccc(C)cc4n3)C(c3ccc(C)cc3)C2)cc1` (configuration not stated) the B-score was “inactive”. For `COc1ccc(-c2nn(-c3ccccc3)cc2/C=C\C(=O)N2CCOCC2)cc1[N+](=O)[O-]`, the B-score was “inactive”. For `Brc1cnc2ccccc2c1N1CCCCC1`, the B-score was “inactive”. In the case of `COCCOC1CCN(C(=O)c2ccc(OC)c(OC3CCN(C(C)C)CC3)c2)CC1`, the B-score is reported as “inactive”. `CC(=O)OCCOCn1cnn2c(=O)c(Br)c(C)nc12` was tested, and the B-score was -5.09 (active). `CCOc1ccc(CCNC(=O)COC(=O)c2c(OC)cccc2OC)cc1OCC` was tested, and the B-score was “inactive”. For `Cc1cccnc1NC(=O)c1cccc(S(=O)(=O)N2CCN(c3ccc(F)cc3)CC2)c1`, the B-score was -6.97 (active). With `COc1cccc(CC2(CO)CCCN(Cc3ccc(OC(F)F)cc3)C2)c1` (configuration not stated) the B-score was “inactive”. In the case of `COCCCNC(=O)CN1C(=O)CSc2ccc(S(=O)(=O)N3CCOCC3)cc21`, the B-score is reported as “inactive”. For `O=C(Cc1ccc(S(=O)(=O)N2CCOCC2)s1)N1CCN(c2ccc(C(F)(F)F)cc2[N+](=O)[O-])CC1`, the B-score was “inactive”. For `Cc1ccc(C)c(-c2nnc(NC(=O)CS(=O)(=O)c3ccccc3)o2)c1`, the B-score was “inactive”. In the case of `Cc1cccc(C)c1NC(=O)c1ccc(CN2CCc3ccccc3C2)cc1`, the B-score is reported as -5.84 (active). In the case of `COc1ccc(N2CCN(C(=O)COC(=O)c3cccc(S(=O)(=O)Nc4ccccc4OC)c3)CC2)cc1`, the B-score is reported as “inactive”. For `CCOCCn1[nH]c2ccccc2c1=O`, the B-score was “inactive”. For `Cc1ccc(SC(CC(=O)c2ccc(C(C)(C)C)cc2)C(=O)O)cc1` (configuration not stated), the B-score was -8.41 (active). For `CCC1CCCCN1CCCNC(=O)C1CCC(Cn2c(=O)[nH]c3ccccc3c2=O)CC1` (configuration not stated), the B-score was “inactive”. In the case of `CCc1cc2c(N3CCN(c4nnc(CC)s4)CC3)ncnc2s1`, the B-score is reported as -7.24 (active). `CCC(=O)Nc1nnc(S(=O)(=O)N(CC(C)C)c2ccccc2)s1` was tested, and the B-score was -5.75 (active). In the case of `O=S(=O)(c1cccc(-c2cn3ccccc3n2)c1)N1CCCC1`, the B-score is reported as “inactive”. `CC(=O)C1C(c2ccc(Cl)cc2)NC(=O)NC1(O)C(F)(F)F` (configuration not stated) was tested, and the B-score was “inactive”. In the case of `CCOC(=O)N1CCN(CC(=O)c2c(C)[nH]c3ccccc23)CC1`, the B-score is reported as “inactive”. For `COc1ccc(C(=O)OCC(=O)c2ccc(Cl)s2)c(OC)c1OC`, the B-score was “inactive”. `O=C(Nc1ncccc1O)c1ccc(S(=O)(=O)N2CCCC2)cc1` was tested, and the B-score was “inactive”. In the case of `O=C(Nc1ccccc1C(=O)NCCCn1ccnc1)c1ccc(Cl)cc1Cl`, the B-score is reported as -5.25 (active). With `CCN1C(=O)[C@@H]2[C@@H](c3ccc(-c4ccc(OC)cc4)c(OC)c3)N3CCC[C@@]3(C(=O)OC)[C@@H]2C1=O` the B-score was “inactive”. In the case of `Cc1ccc2nc(NC(=O)CSc3nc(=O)n(CCCN(C)C)c4c3CCC4)sc2c1`, the B-score is reported as “inactive”. In the case of `Cc1cc(OCC(=O)N(C)c2c(N)n(Cc3ccccc3)c(=O)[nH]c2=O)c(C(C)C)cc1Cl`, the B-score is reported as “inactive”. For `S=C(Nc1cccc(Cl)c1)Nc1ccc2c(c1)OCCO2`, the B-score was “inactive”. In the case of `C/C(CCc1ccccc1)=N\NC(=O)c1ccc(CN2CCOCC2)cc1`, the B-score is reported as “inactive”. With `CC1CN(C(=O)c2cc(COc3c(F)cccc3F)on2)CCN1C` (configuration not stated) the B-score was “inactive”. In the case of `CCC1(c2ccccc2)NC(=O)N(CC(=O)c2ccc3c(c2)OCO3)C1=O` (configuration not stated), the B-score is reported as “inactive”. `N#CCCN(CCC#N)c1nnc(-c2ccccc2)s1` was tested, and the B-score was “inactive”. For `Cc1oc2c(F)c(F)c(F)c(F)c2c1S(=O)(=O)Nc1cccc(C(F)(F)F)c1`, the B-score was -5.14 (active). With `COc1ccc(/C=C2\SC(=O)N(CCC(=O)NC3CCS(=O)(=O)C3)C2=O)cc1` (configuration not stated) the B-score was “inactive”. For `COc1ccc(/C=C2\SC(=S)N(CC(=O)NNC(=O)c3ccncc3)C2=O)cc1`, the B-score was “inactive”. With `CC1(C)CC(=O)c2sc(N)nc2C1` the B-score was “inactive”. In the case of `O=C1c2cccc3cccc(c23)C(=O)N1CCCCCc1n[nH]c(=S)o1`, the B-score is reported as -5.24 (active). In the case of `CCN(CC(=O)Nc1cc(Cl)ccc1C)C(=O)CSCc1ccc(C)cc1`, the B-score is reported as “inactive”. With `CCCCCCCN=C(C)c1ccccc1O` the B-score was “inactive”. With `CCOC(=O)N1CCN(C(=O)C2CCN(S(=O)(=O)c3cc(Cl)ccc3OCC)CC2)CC1` the B-score was “inactive”. In the case of `COc1ccc(C(=O)NNC(=S)NC(=O)c2ccccc2)cc1`, the B-score is reported as -5.26 (active). In the case of `CC(=O)N1CCc2c(sc(NC(=O)CCS(=O)(=O)c3ccc(C)cc3)c2C(N)=O)C1`, the B-score is reported as “inactive”. With `O=C(N/N=C/c1cc(Cl)cc([N+](=O)[O-])c1O)C(O)(c1ccccc1)c1ccccc1` the B-score was “inactive”. For `CCN1C(=O)[C@H]2[C@@H](c3ccc(-c4ccc(OC)cc4)cc3)N[C@@](Cc3ccccc3)(C(=O)OC)[C@H]2C1=O`, the B-score was “inactive”. `CCOC(=O)N1CCN(C(=O)c2ccc(CN(c3ccc(C)c(C)c3)S(C)(=O)=O)cc2)CC1` was tested, and the B-score was -6.25 (active). With `O=S(=O)(Cc1cc(Sc2ccccc2)nc(-c2ccccc2)n1)c1ccccc1` the B-score was “inactive”. In the case of `Cc1ccc(CNC(=O)C(=O)c2cn(CC(=O)N3CCCC3)c3ccccc23)cc1`, the B-score is reported as “inactive”. `CN(C)c1ccc(CNC(=O)CN2C(=O)COc3ccc(S(=O)(=O)N4CCCC4)cc32)cc1` was tested, and the B-score was “inactive”. With `COCCNc1nc(-n2nc(C)cc2C)nc2sc3c(c12)CCCC3` the B-score was -4.98 (active). `O=C(Nc1ccc(F)c([N+](=O)[O-])c1)C1CCCO1` (configuration not stated) was tested, and the B-score was “inactive”. For `COc1ccc(N2C(=O)CNC2=S)cc1`, the B-score was -7.99 (active). With `CCCCCCCNC(=O)C1(CC2CC(c3cccc(Br)c3)=NO2)CCN(C(=O)c2cc(OCC)c(OCC)c(OCC)c2)CC1` (configuration not stated) the B-score was “inactive”. For `CC(C)(C)c1ccc(C(=O)CSc2ncn[nH]2)cc1`, the B-score was -5 (active). `Cc1oc2cc(Br)c(O)c(Br)c2c1C(=O)c1ccccc1` was tested, and the B-score was “inactive”. `COc1cccc(N2CC(NC(=O)c3ccc4ccccc4c3)CC2=O)c1` (configuration not stated) was tested, and the B-score was “inactive”. For `Fc1ccccc1COc1cccc2cccnc12`, the B-score was “inactive”. `Cc1ccc(NC(=O)CN2CCc3ccccc3C2)cc1C` was tested, and the B-score was “inactive”. With `Cc1ccc(N2CC(C(=O)N3CCC4(CC3)CC(=O)c3ccccc3O4)CC2=O)cc1C` (configuration not stated) the B-score was “inactive”. `CCCC[C@@H]1CN=C(N)N1CCc1cccc(F)c1` was tested, and the B-score was “inactive”. With `CCCN(CC(=O)Nc1ccccc1OC)C(=O)CCC(=O)c1ccc(F)cc1` the B-score was “inactive”. `CC(OC(=O)CCCOc1ccccc1)C(=O)Nc1ccc(Cl)cn1` (configuration not stated) was tested, and the B-score was “inactive”. In the case of `COc1ccc(NS(=O)(=O)c2ccc(C)c(C(=O)N(C)Cc3ccc(OC)cc3OC)c2)cc1`, the B-score is reported as “inactive”. For `O=C(/C=C/c1ccc([N+](=O)[O-])o1)NNC(=O)c1ccc(F)cc1`, the B-score was “inactive”. In the case of `OC(CNCc1ccc2c(c1)OCO2)COc1ccccc1` (configuration not stated), the B-score is reported as “inactive”. In the case of `COc1cccc(N2CC(NS(=O)(=O)c3ccc(Cl)cc3)CC2=O)c1` (configuration not stated), the B-score is reported as “inactive”. With `O=C(NCc1ccccn1)Nc1ccc(Cl)cc1` the B-score was “inactive”. In the case of `COc1ccc(C(=O)NC(Cc2ccc(OC(=O)c3ccc(OC)cc3)cc2)C(=O)O)cc1` (configuration not stated), the B-score is reported as -5.4 (active). For `COc1cc(C(=O)NCC(=O)NCCSc2ccc(Br)cc2)cc(OC)c1OC`, the B-score was “inactive”. In the case of `Cc1ccc(C)c(OCCC(=O)OCC(=O)NC(=O)NCc2ccccc2)c1`, the B-score is reported as “inactive”. With `COc1ccc(OC)c(NC(=O)c2cccc(S(=O)(=O)N3CCN(C(C)=O)CC3)c2)c1` the B-score was “inactive”. With `O=C(NNC(=O)c1ccc(Cl)cc1Cl)c1cccs1` the B-score was “inactive”. In the case of `O=C(Cc1ccc(S(=O)(=O)N2CCOCC2)s1)NCCOc1ccccc1F`, the B-score is reported as “inactive”. For `Cc1oc2cc([N+](=O)[O-])c(O)c([N+](=O)[O-])c2c1C(=O)c1ccc(Br)cc1`, the B-score was -6.57 (active). With `COc1ccc(/C=C2/SC(=O)N(CCCCCC(=O)Nc3ccccc3C(=O)O)C2=S)cc1` the B-score was -9.31 (active). `COc1ccc(S(=O)(=O)N2CCCCC2)cc1NC(=O)c1cc([N+](=O)[O-])ccc1N1CCOCC1` was tested, and the B-score was “inactive”. With `Cc1ccc(C(=O)N/C(=C/C=C/c2ccccc2)C(=O)NCc2ccco2)cc1` the B-score was -7.21 (active). In the case of `CCN(CC)c1ccc(/C=N/NC(=O)c2cnccn2)c(O)c1`, the B-score is reported as -5.95 (active). `Cc1ccc(S(=O)(=O)NCCC(=O)OCC(=O)N(C)c2ccccc2)cc1` was tested, and the B-score was “inactive”. `Cc1ccc(S(=O)(=O)CCC(=O)Nc2nnc(CC(C)C)s2)cc1` was tested, and the B-score was “inactive”. In the case of `Cc1ccc2c(C)c(C(=O)N3CCN(c4ccncc4)CC3)oc2c1C`, the B-score is reported as “inactive”. `CCOC(=O)C(Cc1ccccc1)NC(=O)CCC(=O)c1ccc(OC)cc1` (configuration not stated) was tested, and the B-score was “inactive”. `O=C(NCCN1CCOCC1)c1ccc(/C=C2\Sc3ccccc3N(Cc3ccc(F)cc3)C2=O)cc1` was tested, and the B-score was “inactive”. `O=S(=O)(O)Oc1c[nH]c2ccccc12` was tested, and the B-score was “inactive”. In the case of `COc1ccc(S(=O)(=O)N2CCCC2CNC(=O)C(=O)NC2CC2)cc1` (configuration not stated), the B-score is reported as “inactive”. `O=C(Nc1cccnc1)c1cccc(S(=O)(=O)N2CCCC2)c1` was tested, and the B-score was “inactive”. In the case of `CN(c1cccc(NC(=O)c2ccc(CN3CCc4ccccc4C3)cc2)c1)S(C)(=O)=O`, the B-score is reported as “inactive”. In the case of `COc1ccc2sc(N(CCCN(C)C)C(=O)c3ccc(S(=O)(=O)N(C)C4CCCCC4)cc3)nc2c1`, the B-score is reported as “inactive”.
